mHTT-CaM PPI inh: mutant huntingtin-calmodulin interaction inhibitors – biochemical, AlphaScreen, primary screen. P42858. AlphaScreen His-mHTT/GST-CaM binding, luminescence. inhibition, % at 15 µM. 190,000 tested, 3.6% active;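 also: 0% = both proteins with DMSO and 100% = one protein alone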
Pf apPOL block: Pf-apPOL inhibitors, biochemical, fluorescence | Plasmodium falciparum apicoplast DNA polymerase (apPOL) | Recombinant Pf-apPOL, molecular beacon fluorescence, 1.5 h | inhibition, % at 10 µM | 210,000 tested, 0.25% active | AID 1794808, 2022
Starred values were filed as active, the others as inactive; . = no result given. An excerpt weighted towards active compounds, which were near 3.5% of everything screened. Rule as the data show it: active = inhibition above about 50%; inactive = the rest.

SMILES	mHTT-CaM PPI inh	Pf apPOL block
COc1cc(/C=C2/N=C(c3ccccc3Br)OC2=O)cc(OC)c1OC	-1	-23
O=C1CSC(c2ccc3c(c2)OCO3)N1CCN1CCCCC1 (centres undefined)	5	-2
Nc1c(S(=O)(=O)O)cc(Br)c2c1C(=O)c1ccccc1C2=O	39	0
O=C1C2C(c3cccc(/C=C/c4ccccc4)c3)CC=CC2C(c2ccc3ccccc3c2)N1Cc1ccccc1 (centres undefined)	-6	-5
O=C1C(Nc2cccc(C(F)(F)F)c2)=C(n2nnc3ccccc32)C(=O)c2ccccc21	1	0
c1ccc2c(c1)-c1ccccc1C2Sc1nc2ccccc2s1	-22	.
Cc1c(C2CCN(C(=O)c3nccc4ccccc34)CC2)noc1N	11	-3
COc1ccc(CCC(=O)N2CCC(c3nc4ccncc4n3C)C2)cc1 (centres undefined)	-2	-7
Cc1ccc(Cl)cc1NC(=O)CN(C)S(=O)(=O)c1ccc2[nH]c3c(c2c1)CCCC3	42	-2
Cc1ccc(-c2cncc(C(=O)Nc3ccc4c(c3)OCCO4)c2)cc1	54*	-3
CCOc1c(O)ccc(C2Oc3ccccc3C3CC(c4cccs4)=NN32)c1[N+](=O)[O-] (centres undefined)	54*	-7
CC(C)NC(=O)c1ccc2c(c1)CC(=O)N2C	-4	-1
CC(C)(C)C(=O)NC(Nc1cccc2cccnc12)C(Cl)(Cl)Cl (centres undefined)	1	-11
N#Cc1nc(-c2cccs2)oc1N1CCN(C(=O)c2ccco2)CC1	-2	-2
O=C(Nc1c2c(nn1-c1ccc(F)cc1)CSC2)c1ccc(Br)o1	58*	-11
COc1ccc(C(CCN2CCCC2)c2c(O)cc(OC)cc2OC)cc1 (centres undefined)	14	-4
CCOc1cc(/C=C(\C#N)c2nc3ccccc3[nH]2)cc(I)c1O	88*	0
O=C1C=CC2=C3c4cc(O)c(O)cc4CC3(O)COC2=C1O (centres undefined)	.	50*
CCOc1ccc(NC(=O)C(C)Sc2nnc(C(c3ccccc3)c3ccccc3)n2C)cc1 (centres undefined)	12	82*
Clc1cccc(CNc2cc3c(cc2Br)OCCO3)c1	88*	-4
COc1ccc2[nH]cc(CCN3CC(C(=O)Nc4ccc5c(c4)CCC5)CC3=O)c2c1 (centres undefined)	61*	-4
COc1cc(/C=C2/C(=O)N(c3ccc(C(=O)O)cc3)N=C2C)c([N+](=O)[O-])cc1OC	6	100*
O=C(Nc1ccc2c(c1)OCO2)c1ccccc1Cl	-5	-6
Cc1cccc(S(=O)(=O)N2CCC(n3nc(C(C)C)cc3C(C)C)CC2)c1	-3	-4
CCN(C)C(=O)c1ccccc1N1CCC(NC(=O)c2ccc(F)cc2F)CC1	0	-3
SMILES	mHTT-CaM PPI inh	Pf apPOL block
O=C(NC1CC1)C1CCN(S(=O)(=O)c2ccc3[nH]c4c(c3c2)CCCCC4)CC1	24	-4
O=[N+]([O-])c1cc2cccnc2c2ncccc12	100*	.
Cc1ccc(C)c(C(=O)N2CCc3c(c(-c4nc(C5CC5)no4)nn3C)C2)c1	3	-7
O=C(Nc1c2c(nn1-c1ccc(F)cc1)CS(=O)C2)c1cccc(Br)c1 (centres undefined)	3	0
Cc1ccc2oc(-c3ccc(C(F)(F)F)cc3)cc(=O)c2c1	-10	-2
Cc1ccc(C(NC(=O)Cc2cc3ccccc3[nH]2)C(=O)Nc2ccc3c(c2)OCCO3)cc1 (centres undefined)	53*	-5
O=c1cc(O)c2sc3nc(-c4ccccc4)cc(-c4ccccc4)c3c2[nH]1	-5	.
O=C(O)c1ccc(NC(=O)c2cc3ccccc3o2)cc1	0	-1
Nc1nc(NC(=O)c2ccc(Cl)cc2)nn1-c1ccccc1	2	-3
COc1cc(Br)c(/C=C(\C#N)c2nc3ccccc3[nH]2)cc1OC	53*	-2
Cc1ccccc1N=C1Nc2ccc(Cl)cc2N[C@]12C[C@H]1CCCC(=O)N3CC[C@@H](C2)[C@@H]13	25	3
Cc1sc(NC(=O)c2ccco2)c(C(c2cccnc2)N2CCN(c3ccccc3)CC2)c1C (centres undefined)	18	12
O=S(=O)(c1ccc2[nH]c3c(c2c1)CCCC3)N1CCc2ccccc21	78*	-3
O=[N+]([O-])c1ccc(O)c(C=Nc2ccc(O)cc2)c1	5	0
COc1ccc(C2/C=C\CN(CC(C)C)[C@@H](Cc3ccccc3)C(=O)N2Cc2ccc(F)cc2)cc1 (some centres undefined)	-4	-3
COC(CNC1CCCc2c1[nH]c1ccc(C)cc21)OC (centres undefined)	18	16
CCCOc1ccc(C(=O)Nc2ccccc2C)cc1	-7	90*
O=C1CCC[C@@H]2[C@H](Cc3ccccc3)[C@@H](O)C[C@@H]3CCN1[C@@H]32	1	-9
CC(C)C(=O)Nc1ccc(-c2nc3ccccc3o2)c(O)c1	11	2
COc1ccc(CNC(=O)c2ccnc(N3CCNC(c4ccccc4)C3)c2)c(OC)c1 (centres undefined)	47	-1
CC(=O)C1=C(C)OC(N)=C(C#N)C1c1cc2c(cc1[N+](=O)[O-])OCO2 (centres undefined)	19	-13
CC(C)(C)c1cc(CCC(=O)NNC(=O)c2ccco2)cc(C(C)(C)C)c1O	7	1
O=C(Nc1cccc(Cl)c1)c1cc(S(=O)(=O)NCCc2ccccc2)ccc1F	51*	-4
Cc1csc(NC(=O)c2ccc(N3CCCC3)nn2)n1	72*	-4
O=C(Nc1ccccc1[N+](=O)[O-])c1cc(S(=O)(=O)NC2CCCCC2)c(Cl)cc1Cl	58*	-4
SMILES	mHTT-CaM PPI inh	Pf apPOL block
CCOc1cc2c(C(=O)O)cn(CC(C)C)c(=O)c2cc1OCC	5	-4
O=C1OC(c2cc(Cl)ccc2Cl)=N/C1=C\c1ccc([N+](=O)[O-])cc1	-1	4
COc1ccc(-n2c(=O)c3c4c(sc3n3cnnc23)CCCC4)cc1	7	1
CCCCCCCC(=O)NN1C(=O)C(=Cc2ccc(O)c(OC)c2)SC1=S	88*	-66
CC1=NN(c2nn[nH]n2)C(=O)/C1=C\c1cccs1	100*	.
O=C(NCc1ccccc1)C1CC(=O)N(CCc2c[nH]c3ccc(F)cc23)C1 (centres undefined)	8	-1
COc1ccc(NC(=O)C2CCN(C3CCN(C(C)=O)CC3)CC2)cc1	-2	-5
CCn1cc(/C=C2\C(=O)NC(=O)N(c3ccc(Br)cc3)C2=O)c2ccccc21	11	-5
O=C1C2CCCCC2C(=O)N1CN1CCCCC1 (centres undefined)	7	6
O=C(c1ccccc1Br)N1CCC(c2nnc(-c3ccc(F)cc3)o2)CC1	-8	-3
CCn1cnc2cc(NCc3ccc(N(C)C)cc3)ccc21	14	-5
Cn1nccc1C(=O)Nc1sccc1-c1nc2ccccc2s1	-13	-4
COc1ccccc1Nc1nc(-c2sc(N)nc2C)cs1	74*	-1
